Screening data: PubChem BioAssay, National Center for Advancing Translational Sciences (NCATS)
Shown are actives, neighbours in structure and some others; about 9.3% of the full set was active somewhere.
HCMV inh: inhibitors of human cytomegalovirus | activity change, negative = inhibition, % at 57.5 µM | 410,000 compounds, 4.5% hits | AID 1259415 | HFF cells, HCMV-luciferase reporter, 72 h; stronger effect = lower value; in the data active means activity change below about -60%; inconclusive means no clear call, values can overlap the other calls; inactive means above about -39%
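Cell-based, HFFs, 1000 cells/well, 16 h 37C; cpds in DMSO + HCMV-luc, MOI 1 PFU/cell; 72 h 37C; OneGlo luminescence after 5 min RT; norm. to buffer vs Salinomycin 10uM.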
Sm TGR inh: S. mansoni TGR enzyme inhibition | Potency, µM (top dose mostly 114 µM), for the others: at the highest dose activity change, negative = inhibition, usual class: inhibitors | AID 485364 | 360,000 compounds, 3% hits | purified TGR, DTNB reduction, TNB absorbance 405 nm | Q962Y6; further: potency means the concentration at half of the fitted maximal effect; nearly all actives have a fitted effect of over 60% in size
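First, TGR (20 nM dispensed) and NADPH were mixed with compound. Second, a 15 min room-temperature incubation followed. Third, further NADPH and then DTNB were added to start the reaction. Finally, TNB absorbance was monitored kinetically.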
FMDV inh: foot and mouth disease virus antiviral activity. FMDV antiviral cell-based qHTS. Potency, µM (titrated, usually from 57.9 µM), for the others: at the top dose activity change, negative = inhibition, most hits filed as inhibitors. 410,000 compounds, 1.2% hits. AID 1159524; calls by dose curve; tested in HEK293T cells; further: read-out not given here; potency means the concentration at half of the fitted maximal effect; nearly all actives have a fitted effect of over 45% in size
HCV inhibitor: HCV inhibition; Huh7.5.1 HCVcc-Cre infection, luciferase reporter, 44 h; Potency, µM (top dose mostly 41.8 µM), for the others: at the top dose activity change, negative = inhibition, hits mostly inhibitors; 340,000 compounds, 3.4% hits; further: potency means the concentration at half of the fitted maximal effect
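Whole-lifecycle infectious HCVcc-Cre system; cells 1,000/well, compound then virus (~0.5 moi) added 4 h after plating, 44 h culture. Luciferase read 15 sec following 15 min substrate incubation, room temp.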
Vaccinia Venus: inhibitors of vaccinia virus (Venus reporter); Vaccinia virus Venus reporter expression, fluorescence; Potency, µM (titrated, usually from 36.5 µM), for inactives: top-dose activity change, negative = inhibition, most hits filed as inhibitors; 330,000 compounds, 0.46% hits; AID 720580; calls by dose curve; tested in A549 cells; further: potency means the concentration at half of the fitted maximal effect; nearly all actives have a fitted effect of over 30% in size
Vaccinia mCherry: inhibitors of vaccinia virus infection (mCherry reporter signal); Vaccinia virus mCherry reporter infection, fluorescence; Potency, µM (series often up to 36.5 µM), for inactives: at the highest dose activity change, negative = inhibition, most hits filed as inhibitors; 310,000 compounds, 0.63% hits; calls by dose curve; tested in A549 cells; further: potency means the concentration at half of the fitted maximal effect; nearly all actives have a fitted effect of over 35% in size
Starred values were filed as active, the others as inactive; i = inactive; ? = inconclusive; · = not tested or not shown; ! = not confirmed by another sample; [ ] = remark or other dose. Unless noted, the call rests on the fitted dose curve; in most records, active means well fitted curve in the direction sought with a large enough effect; inconclusive means small, poorly fitted or top-dose-only effect, or another doubt; inactive means no such curve, though single readings can be large; an effect the other way counts as inactive or inconclusive. On the % scale 0 is the no-effect control and ±100 the full control effect.

SMILES	HCMV inh	Sm TGR inh	FMDV inh	HCV inhibitor	Vaccinia Venus	Vaccinia mCherry
Cn1c(COc2ccccc2O)[n+](C)c2ccccc21	8	-17%	0%	-9%	-10%	i
COc1cccc2cc(-c3cc(=O)oc4ccc(OC(=O)N(C)C)cc34)oc12	-19	-1%	-28%	11µM*	-3%	i
C/C(CCC(=O)OC[C@H]1O[C@H](C#Cc2ccccc2)C=C[C@@H]1Oc1ccc(C)cc1)=N\O[C@@H](C)CN1CCCCc2nc(C)c(C)cc21	·	35µM*	·	0%[8.37 µM]	·	·
Cc1ccc(S(=O)(=O)/N=C/c2ccc(N(C)C)cc2)cc1	-3	-4%	-6%	39%	-3%	i
O=C(NC(NNc1ccc([N+](=O)[O-])cc1)(C(F)(F)F)C(F)(F)F)c1ccc(F)cc1	15	32µM*	?	?	-10%	i
O=C(CSc1ccc(F)cc1)N1CCOCC1	-88*	4%	-10%	5%	·	·
CCOC(=O)c1c(CN2CCNCC2)nc2ccc(Cl)cc2c1-c1ccccc1	2	·	-17%	?	?	10µM*
O=S(=O)(c1ccccc1Oc1ccc(Cl)cc1Cl)N1CCCCC1	17	3%	-1%	11%	-17%	-2%
O=S(=O)(NCCc1ccccc1)c1ccc(-n2cnnn2)cc1	33	-5%	21%	-6%	6%	-6%
C/C(=N\NC(=O)c1nnn(-c2nonc2N)c1-c1cccs1)c1cccnc1	0	-7%	-4%	13%	-13%	-21%
COc1ccc(NC(=O)CN2CCN(CC(=O)Nc3ccc(OC)cc3)CC2)cc1	-2	5%	2%	12%	·	·
CC1=Nc2cc(C(=O)NCCCOC(C)C)ccc2Sc2ccc(C)cc21	-76*	-15%	15%	-11%	?	?
COc1ccc(C)cc1NC(=O)CSc1ccc(-c2ccco2)nn1	?	?	-28%	10µM*	-19%	?
N#CC(Br)Br	4	50µM*	-29%	4%	-17%	-1%
Cc1ccc(S(=O)(=O)c2nnn3c2nc(N2CCOCC2)c2ccccc23)cc1C	9	-2%	23%	10µM*	-13%	-13%
CN(C)c1ccc(-n2cccc2/C=C/[N+](=O)[O-])cc1	81	-11%	?	10µM*	-22%	-18%
O=C(c1nc2n(n1)C(c1ccc(Cl)cc1)C=C(c1ccccc1)N2)N1CCOCC1 (stereo unspecified)	-3	10µM*	-3%	-14%	-22%	-10%
CC(C)CN(C(=O)COC(=O)c1ccc2c(c1)NC(=O)CS2)C1CCS(=O)(=O)C1 (stereo unspecified)	-84*	-20%	-5%	-6%	-14%	·
COc1ccc(-c2ccc(C(=O)NCc3cccs3)c3occc23)c(C)c1	-12	·	46%	·	-8%	15%
O=C(O)CCNC(=O)c1ccc(NC(=O)C(c2ccccc2)c2ccccc2)cc1	11	0%	10%	15%	·	·
O=C(C1=C[C@H](c2ccc3c(c2)OCO3)C[C@H](OCCCCO)O1)N1CCN(Cc2ccccc2)CC1	1	25µM*	-16%	?	-23%	-10%
COc1cc2ccccc2cc1C(=O)Nc1cccnc1	64	-2%	63%	32µM*	-26%	-30%
COc1ccc(Oc2cnc3ccccc3n2)cc1	-63*	-2%	42%	-20%	-2%	i
O=C1N/C(=C/c2cccs2)C(=O)N1Cc1ccccc1F	5	1%	6%	13%	-9%	-9%
Cc1ccc(O)c(CNCCNCc2cc(C)ccc2O)c1	-67*	-4%	-20%	?	-10%	?
SMILES	HCMV inh	Sm TGR inh	FMDV inh	HCV inhibitor	Vaccinia Venus	Vaccinia mCherry
CCOC(=O)C1(c2ccccc2)CCN(CCC(=O)Nc2ccc(OC)cc2)CC1	6	·	-17%	·	?	-9%
O=C(C1=C[C@@H](c2ccccc2)C[C@@H](OCCCCO)O1)N1CCN(Cc2ccc3c(c2)OCO3)CC1	17	-23%	-19%	-8%	-13%	i
Cc1ccc(S(=O)(=O)N2CCc3ccccc3CC2)cc1	-78*	·	-3%	?	-11%	i
O=C(NC1CCCCC1)c1ccc(CSc2nc3ccncc3n2Cc2ccc(F)cc2)cc1	-28	-12%	?	·	?	?
Cc1c(C(=O)Nc2cccc(F)c2)cnn1-c1ccccc1	44	-1%	-10%	11µM*	-20%	-5%
Cc1ccc(-c2nc(N)n(C(=O)c3ccco3)n2)cc1	56	2%	-4%	12%	-3%	-12%
COc1cccc(CNC(=O)CSc2ccc(-c3ccco3)nn2)c1	-16	8.9µM*	-6%	1%	-9%	-11%
Cc1cc(C)cc(NC(=O)CSc2nc(=O)n(Cc3ccccn3)c3c2CCC3)c1	5	-7%	-1%	·	?	?
C=CCc1c(C)nc(SC)nc1Nc1ccc(C)cc1	?	5%	-20%	10µM*	-20%	-27%
CC(C)CN1C(=O)/C(=C/c2cccs2)NC1=S	-63*	-10%	-8%	7%	·	·
COc1ccc(C(=O)CCC(=O)NCCc2c[nH]c3ccccc23)cc1	-104*	-9%	-18%	8%	-10%	-12%
CCc1ccc(O)c(CNCCNCc2cc(CC)ccc2O)c1	?	3%	?	?	-19%	?
Cc1coc2c1C(=O)C(=O)c1c-2ccc2c1CCCC2(C)C	?	10µM*	-20%	?	11µM*!	10µM*!
Clc1ccc(CCNc2nc3ccccc3s2)cc1	2	-30%	14%	-13%	·	·
CC1CCCC(NC(=O)CNC(=S)N2CC3CC(C2)c2cccc(=O)n2C3)C1C (stereo unspecified)	13	2%	6%	11%	·	·
CC(C)CCNC(=O)c1c(N)n(Cc2ccc3c(c2)OCO3)c2nc3ccccc3nc12	-34	-25%	-14%	2%	·	·
O=C(NCc1ccccc1)c1ccc2nccnc2c1	?	-3%	·	3%	-5%	-18%
